Source: PubChem BioAssay (National Center for Advancing Translational Sciences (NCATS))
BAZ2B inh = blocks human BAZ2B. 360,000 tested, 4.4% active. Potency, µM (top dose mostly 114 µM), for the others: at the highest dose activity change, negative = inhibition, hits mostly inhibitors. AlphaScreen BAZ2B-H3K14Ac peptide displacement. AID 504333; note: potency is the fitted concentration of half-maximal effect; % is set by controls: 0 for no effect and ±100 for the full control effect; nearly all actives have a fitted effect of over 60% in size
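AlphaScreen luminescence quantifies BAZ2B engagement of H3K14Ac peptide; the protein and biotinylated peptide are both at 50 nM final, buffer PBS pH 7.4 with 0.01% Tween-20, all steps at room temperature.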
G9a block = inhibitors of human histone lysine methyltransferase G9a; G9a H3K9 monomethylation, AlphaScreen, 2 h; Potency, µM (top dose mostly 102 µM), inactives show at the highest dose activity, negative = inhibition, most hits filed as inhibitors; 350,000 tested, 8.8% active; AID 504332; note: potency is the fitted concentration of half-maximal effect; % is set by controls: 0 for no effect and ±100 for the full control effect; nearly all actives have a fitted effect of over 75% in size
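Step 1: enzyme (final 20 nM) with compound, 15 min RT. Step 2: substrate peptide 500 nM and SAM 20 uM, 2 h RT. Step 3: anti-H3K9me1 antibody and AlphaScreen beads, 10 min, then plate read.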
PI5P4Ka inh = PI5P4K alpha (human) kinase inhibition; AID 652105; 330,000 tested, 1.2% active; P48426; max response, %; PI5P4Kalpha enzyme, ADP-Glo luminescence, 60 min; active compounds read low; active = max response of -50% or lower; inconclusive = between -30% and -50%; inactive = -30% or higher; note: value at the top dose of about 77 µM; % is set by controls: 0 for no effect and ±100 for the full control effect
Target sequence (P48426 whole entry, looked up): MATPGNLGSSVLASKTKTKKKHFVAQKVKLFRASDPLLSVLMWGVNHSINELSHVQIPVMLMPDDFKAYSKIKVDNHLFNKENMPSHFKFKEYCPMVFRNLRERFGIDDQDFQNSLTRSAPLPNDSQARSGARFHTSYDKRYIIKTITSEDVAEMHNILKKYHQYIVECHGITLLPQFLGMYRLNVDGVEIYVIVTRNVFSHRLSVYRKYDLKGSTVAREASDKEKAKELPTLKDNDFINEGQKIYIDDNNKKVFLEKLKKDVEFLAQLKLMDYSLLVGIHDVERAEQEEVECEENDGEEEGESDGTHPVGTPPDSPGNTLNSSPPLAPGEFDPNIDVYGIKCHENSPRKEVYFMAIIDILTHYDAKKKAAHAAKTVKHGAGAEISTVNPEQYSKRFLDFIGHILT
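ADP-Glo luminescence end-point read after a 60 min room-temperature kinase reaction of PI5P4Kalpha plus substrate, initiated with ATP at 5 microM final. Buffer: 0.038 M HEPES pH 7.4, EGTA, 0.1% CHAPS, 5% DMSO.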
HP1b binding inh = inhibitors of HP1-beta chromodomain binding to methylated histone tails. P83916. AlphaScreen HP1-beta / biotin-H3K9me3 peptide binding. Potency, µM (top dose mostly 114 µM), inactives show at the top dose activity change, negative = inhibition, usual class: inhibitors. 390,000 tested, 0.56% active. AID 540317; note: potency is the fitted concentration of half-maximal effect; nearly all actives have a fitted effect of over 70% in size
Target sequence (P83916 whole entry, looked up): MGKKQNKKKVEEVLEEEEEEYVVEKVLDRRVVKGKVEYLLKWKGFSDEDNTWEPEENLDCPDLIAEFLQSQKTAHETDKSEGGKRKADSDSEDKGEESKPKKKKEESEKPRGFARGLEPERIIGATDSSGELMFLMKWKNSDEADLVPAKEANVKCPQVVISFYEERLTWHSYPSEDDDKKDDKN
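AlphaScreen: HP1-beta (50 nM) preformed 30 min with biotin-H3(1-18)K9me3 peptide (50 nM) in PBS pH 7.4, 0.01% Tween-20. Compound added for 30 min at RT, then streptavidin donor/nickel chelate acceptor beads (10 ug/mL) for 30 min.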
L3MBTL1 inh-1 = L3MBTL1 (human) inhibition; Q9Y468; AlphaScreen L3MBTL1–H3K9me1 peptide binding; Potency, µM (series often up to 57.1 µM), for the others: top-dose activity, negative = inhibition, usual class: inhibitors; 230,000 tested, 0.66% active; AID 485360; note: potency is the fitted concentration of half-maximal effect; % is set by controls: 0 for no effect and ±100 for the full control effect; nearly all actives have a fitted effect of over 60% in size
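L3MBTL1 (50 nM) pre-complexed 30 min with biotinylated H3(1-15)K9me1 peptide (75 nM), then compounds added for 30 min at room temperature; AlphaScreen streptavidin donor/nickel chelate acceptor beads (10 ug/mL final) read after 30 min dark incubation.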
JMJD2A Tudor inh = inhibitors of human JMJD2A Tudor domain | 390,000 tested, 4.4% active | Potency, µM (highest dose often 114 µM), without a hit: at the top dose activity change, negative = inhibition, most hits filed as inhibitors | AID 504339 | AlphaScreen JMJD2A-Tudor / H3K4me3 peptide binding; note: potency is the fitted concentration of half-maximal effect; % is set by controls: 0 for no effect and ±100 for the full control effect; nearly all actives have a fitted effect of over 50% in size
L3MBTL1 inh-2 = blocks human L3MBTL1 methyl-lysine binding; Potency, µM, most hits filed as inhibitors; L3MBTL1 methyl-lysine binding inhibition, biochemical qHTS; 500 tested, 91% active; shares compounds with L3MBTL1 inh-1; note: potency is the fitted concentration of half-maximal effect; nearly all actives have a fitted effect of over 70% in size
L3MBTL1 ctr = counter-screen for L3MBTL1 inhibitors: AlphaScreen signal interference; shares compounds with L3MBTL1 inh-1; AlphaScreen counterscreen, signal inhibition; Potency, µM (top dose mostly 57.1 µM), without a hit: top-dose activity change, negative = inhibition, hits mostly inhibitors; 500 tested, under 10 active; note: potency is the fitted concentration of half-maximal effect; 0% is about no effect
Active calls of the source: *; [ ] = remark or other dose. Sampled rows, rich in hits. Any-hit rate of the full collection: about 11%. Unless noted, calls come from the whole dose curve; as a rule, active = well fitted curve in the direction sought with a large enough effect; inconclusive = small, poorly fitted or top-dose-only effect, or another doubt; inactive = no such curve, though single readings can be large; an effect the other way counts as inactive or inconclusive.

`O=C1OC(c2cc(I)c(O)c(I)c2)(c2cc(I)c(O)c(I)c2)c2ccccc21` gave G9a block 7.1µM*.
For CC(C)(O)[C@H]1O[C@H]2CC[C@@]3(C)[C@@](O)(CC[C@H]4Cc5c([nH]c6ccccc56)[C@@]43C)C2=CC1=O the results were BAZ2B inh inconclusive, G9a block 32µM*, PI5P4Ka inh 10, HP1b binding inh -14%, L3MBTL1 inh-1 -22% and JMJD2A Tudor inh inconclusive.
For CCN1C(=O)NC(=O)/C(=C\c2ccc(N3CCOCC3)cc2OC)C1=O the results were BAZ2B inh -24%[57.1 µM], G9a block 0% and L3MBTL1 inh-1 -7%.
For COC(=O)c1c(C)n(Cc2ccc3c(c2)OCO3)c2ccc(O)cc12 the results were BAZ2B inh inconclusive, G9a block 35µM*, HP1b binding inh -16%, L3MBTL1 inh-1 -10% and JMJD2A Tudor inh inconclusive.
`COc1cccc(C2SCC(=O)Nc3c2c(C)nn3-c2ccc(C)c(Cl)c2)c1OC` (stereo unspecified) gave BAZ2B inh 2%, G9a block -25%[59 µM], HP1b binding inh 66% and JMJD2A Tudor inh 3%.
For CCCC(=O)c1cc(CP(=O)(OCC)OCC)oc1C the results were BAZ2B inh -11%, G9a block 7.9µM*, PI5P4Ka inh 10, HP1b binding inh 32%, L3MBTL1 inh-1 -7% and JMJD2A Tudor inh -13%.
For CCOc1ccccc1OCCCCN1CCCC1 the results were BAZ2B inh inconclusive, G9a block inconclusive, PI5P4Ka inh 2, HP1b binding inh inconclusive, L3MBTL1 inh-1 28µM*, JMJD2A Tudor inh 32µM*, L3MBTL1 inh-2 inconclusive and L3MBTL1 ctr inconclusive.
`CN1C(=O)CCS(=O)(=O)[C@@H]1c1ccc(Cl)cc1` gave G9a block 5%[21.5 µM].
Screening Cc1cc(C=C2C(=O)NC(=S)NC2=O)c(C)n1-c1ccc2c(c1)OCO2 returned BAZ2B inh inconclusive, G9a block 11µM*, PI5P4Ka inh -72*, HP1b binding inh 2%, L3MBTL1 inh-1 22µM*, JMJD2A Tudor inh inconclusive, L3MBTL1 inh-2 21* and L3MBTL1 ctr -11%.
O=C(NC(=O)c1c(F)cccc1F)Nc1cc(Cl)c(OC(F)(F)C(F)C(F)(F)F)cc1Cl (stereo unspecified) was read as G9a block 1%[12.7 µM].
For Cc1ccccc1N1C(=O)NC(=O)/C(=C/c2ccc(N3CCOCC3)o2)C1=O the results were BAZ2B inh -19%, G9a block inconclusive, PI5P4Ka inh -7, HP1b binding inh 28%, L3MBTL1 inh-1 -14% and JMJD2A Tudor inh 1%.
For COc1ccc(/C=C/c2nc3ccccc3c(=O)n2-c2ccc(C)cc2)cc1O the results were BAZ2B inh -13%, G9a block 6%[59 µM], HP1b binding inh 9% and JMJD2A Tudor inh -11%.
Screening O=C(O)c1ccc2c(c1)C1C(Cl)C(Sc3ccccc3[N+](=O)[O-])CC1C(c1cccc([N+](=O)[O-])c1)N2 (stereo unspecified) returned BAZ2B inh 18µM*, G9a block 20µM*, PI5P4Ka inh inconclusive, HP1b binding inh 40µM*, L3MBTL1 inh-1 22µM* and JMJD2A Tudor inh -22%[11.4 µM].
Screening COc1cccc2c1C13CC[N+]4(CC5CC5)CO[C@]1(CCC(=O)C3)C4C2 returned G9a block 21%[59 µM].
`CC(C)C1C(=O)N2CCC[C@H]2[C@]2(O)O[C@](NC(=O)[C@@H]3C=C4c5cccc6[nH]cc(c56)C[C@H]4N(C)C3)(C(C)C)C(=O)N12` (stereo partly specified) gave G9a block -33%[59 µM].
Screening COc1cc(/C=C2\C(=O)NC(=O)N(c3ccc(C)cc3)C2=O)cc(OC)c1O returned BAZ2B inh 4%, G9a block 20µM*, PI5P4Ka inh -23, HP1b binding inh 25% and JMJD2A Tudor inh -3%.
C/C=C(\C)C(=O)OC1C(C)=C2C(C1OC(=O)CCCCC)C(C)(OC(C)=O)CC(OC(=O)CCC)C1(O)C2OC(=O)C1(C)O (stereo unspecified) was read as BAZ2B inh 56µM* and G9a block inconclusive.
For CN[C@H](CC(C)C)C(=O)N[C@H]1C(=O)N[C@@H](CC(N)=O)C(=O)N[C@@H]2C(=O)N[C@H]3C(=O)N[C@H](C(=O)N[C@H](C(=O)O)c4cc(O)cc(O)c4-c4cc3ccc4O)[C@H](O)c3ccc(c(Cl)c3)Oc3cc2cc(c3O[C@@H]2O[C@H](CO)[C@@H](O)[C@H](O)[C@@H]2O[C@H]2C[C@](C)(N)[C@H](O)[C@H](C)O2)Oc2ccc(cc2Cl)[C@H]1O the results were G9a block 2%[59 µM].
Screening COC1C(OC(=O)c2ccc(C)[nH]2)C(O)C(Oc2ccc3c(O)c(NC(=O)c4ccc(O)c(CC=C(C)C)c4)c(=O)oc3c2Cl)OC1(C)C (stereo unspecified) returned BAZ2B inh inconclusive, PI5P4Ka inh inconclusive, HP1b binding inh inconclusive, L3MBTL1 inh-1 -8% and JMJD2A Tudor inh 50µM*.
Screening CN1CCc2nc(N)c(C#N)c(-c3ccccc3)c2C1 returned BAZ2B inh -7%, G9a block -18%[59 µM], HP1b binding inh 6%, L3MBTL1 inh-1 4% and JMJD2A Tudor inh -6%.
`c1ccc(C(c2ccccc2)N2CCN(c3ccc4ccccc4n3)CC2)cc1` gave BAZ2B inh -5%, G9a block 9%, PI5P4Ka inh -1, HP1b binding inh 106%, L3MBTL1 inh-1 6% and JMJD2A Tudor inh 35%.
`O=[N+]([O-])c1cccc(C2N3CCCN23)c1` (stereo unspecified) gave BAZ2B inh -20%, G9a block -1%, PI5P4Ka inh 1, HP1b binding inh 63%, L3MBTL1 inh-1 9%[11.4 µM] and JMJD2A Tudor inh 0%.
`CC1=NN(c2ccccc2)C(=O)C1/C=C1\C(=O)NC(=O)N(c2ccc(C)c(C)c2)C1=O` (stereo unspecified) gave BAZ2B inh inconclusive, G9a block 45µM*, PI5P4Ka inh -25, HP1b binding inh -14% and JMJD2A Tudor inh -5%[11.4 µM].
Screening COc1ccc2[nH]c(C)c(CCNCc3cc(OC)c4c(c3)OCO4)c2c1 returned BAZ2B inh 45µM*, G9a block inconclusive, PI5P4Ka inh -4, HP1b binding inh inconclusive, L3MBTL1 inh-1 -6% and JMJD2A Tudor inh 1.3µM*.
Screening Cc1cc(=O)oc2cc(Oc3ccc([N+](=O)[O-])cc3C(F)(F)F)ccc12 returned PI5P4Ka inh -1, HP1b binding inh -2% and JMJD2A Tudor inh inconclusive.
Screening C=CCN1C(=O)NC(=O)/C(=C/c2ccoc2)C1=O returned BAZ2B inh 0%, G9a block -23%[59 µM], PI5P4Ka inh -69*, HP1b binding inh -19%, L3MBTL1 inh-1 22µM*, JMJD2A Tudor inh inconclusive, L3MBTL1 inh-2 17* and L3MBTL1 ctr -1%.
